The full data set covers some 7,900 targets. This sample favours those with a hit. About 0.6% of all pairs of compound and target were hits. A number with no mark means an inactive call.
Key:
Assay in all cases: log2 fold change, soluble protein after heating vs DMSO (PISA); higher = thermal stabilisation; K562 cells, 10 uM, 30 min; active = over 0.2 and 3.5 SD of the protein, either way, in both replicates (recomputed)
[1] = compound: CC[C@@H]1C(=O)N(C)c2cnc(Nc3ccc(C(=O)NC4CCN(C)CC4)cc3OC)nc2N1C1CCCC1
Method in brief: (§1)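 Soluble protein was quantified by TMTpro 16plex LC-MS/MS after channel sums were equalised. It was obtained as the supernatant after 21,000xg for 90 min from pooled aliquots of K562 cells (2×10^6 cells/mL, 10 μM compound, 30 min) heated for 3 min across 48°C-58°C and extracted in PBS with 0.5% NP-40 at 4°C. Thermal stability values are relative to control samples and come from duplicates. They are given as log2 fold changes.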

[2] = compound: CC[C@@H]1C(=O)N(C)c2cnc(Nc3ccc(C(=O)N[C@H]4CC[C@H](N5CCN(CC6CC6)CC5)CC4)cc3OC)nc2N1C(C)C [volasertib]
Method in brief: as §1

[3] = compound: CC[C@H](C)N1C=C(C2=C(C=C(C=C21)C3=CN=C(C=C3)N4CCNCC4)C(=O)NCC5=C(C=C(NC5=O)C)C)C
Method in brief: as §1

[4] = compound: CCn1c(C(=O)N(C2CC2)C2CC2)cc2c3c(ncn3C)c(Nc3cc(C)n(C)n3)nc21
Method in brief: as §1

[5] = compound: CCn1cc(-c2ccnc3[nH]c(-c4cccc(CN(C)C)c4)cc23)c(-c2ccc(NC(=O)N(C)C)cc2)n1
Method in brief: as §1

[6] = compound: CN(CCOC1=CC=C(C=C1)C[C@H]2C(=O)NC(=O)S2)C3=CC=CC=N3 (racemic) [rosiglitazone]
Method in brief: as §1

[7] = compound: CN1CCC(CNc2ccc3ncc(-c4cccc(OC(F)(F)F)c4)n3n2)CC1
Method in brief: as §1

[8] = compound: CN1CCc2c(c3ccccc3n2Cc2ccc(C(=O)NO)cc2)C1 [Tubastatin A]
Method in brief: as §1

[9] = compound: CNC(=O)C1=CC=CC=C1NC2=NC(=NC=C2Cl)NC3=C(C=C(C=C3)N4CCOCC4)OC
Method in brief: as §1

[10] = compound: CNCc1ccc(-c2[nH]c3cc(F)cc4c3c2CCNC4=O)cc1 [rucaparib]
Method in brief: as §1

[11] = compound: COC(=O)N[C@@H](C)CNc1nccc(-c2cn(C(C)C)nc2-c2cc(Cl)cc(NS(C)(=O)=O)c2F)n1 [encorafenib]
Method in brief: as §1

[12] = compound: CC[C@H](C)[C@@H](C(=O)N[C@@H]([C@@H](C)O)C(=O)N[C@@H](CC(C)C)C(=O)[C@]1(CO1)C)NC(=O)[C@H]([C@@H](C)CC)N(C)C(=O)C [epoxomicin]
Method in brief: as §1

[13] = compound: CN1CCN(c2nc(C3=C(c4c[nH]c5ccccc45)C(=O)NC3=O)c3ccccc3n2)CC1 [sotrastaurin]
Method in brief: as §1

[14] = compound: CN(C)CC(=O)Nc1ccc2[nH]c(=O)c3ccccc3c2c1
Method in brief: as §1

[15] = compound: CN1C2=C(C3=C1C(=O)N(N=C3)CC4=CC(=CC=C4)N)SC(=C2)S(=O)C
Method in brief: as §1

[16] = compound: CN1CCN(CCOc2cc(OC3CCOCC3)c3c(Nc4c(Cl)ccc5c4OCO5)ncnc3c2)CC1 [saracatinib]
Method in brief: as §1

[17] = compound: CN1CC[C@H](c2c(O)cc(O)c3c(=O)cc(-c4ccccc4Cl)oc23)[C@H](O)C1 [alvocidib]
Method in brief: as §1

[18] = compound: CNC(=O)c1ccc(Nc2ncc(C(F)(F)F)c(NCc3nccnc3N(C)S(C)(=O)=O)n2)cc1 [defactinib]
Method in brief: as §1

[19] = compound: CNc1nc(-c2ccc3c(N)n[nH]c3c2)cc(N2C[C@@H](C(=O)NC3CCCCC3)CC[C@H]2C)n1
Method in brief: as §1

[20] = compound: COC(=O)[C@H](CCSC)NC(=O)C1=C(C=C(C=C1)NC[C@H](CS)N)C2=CC=CC=C2
Method in brief: as §1

Chain of UniProt O43513 (O43513 whole entry, looked up): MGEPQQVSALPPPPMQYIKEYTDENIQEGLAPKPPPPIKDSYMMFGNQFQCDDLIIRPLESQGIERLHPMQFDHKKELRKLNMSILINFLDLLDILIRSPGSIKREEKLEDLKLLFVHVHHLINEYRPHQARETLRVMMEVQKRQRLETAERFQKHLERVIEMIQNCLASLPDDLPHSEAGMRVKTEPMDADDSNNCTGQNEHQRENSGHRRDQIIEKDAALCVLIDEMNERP
Chain of UniProt Q9NQX7 (Q9NQX7 whole entry, looked up): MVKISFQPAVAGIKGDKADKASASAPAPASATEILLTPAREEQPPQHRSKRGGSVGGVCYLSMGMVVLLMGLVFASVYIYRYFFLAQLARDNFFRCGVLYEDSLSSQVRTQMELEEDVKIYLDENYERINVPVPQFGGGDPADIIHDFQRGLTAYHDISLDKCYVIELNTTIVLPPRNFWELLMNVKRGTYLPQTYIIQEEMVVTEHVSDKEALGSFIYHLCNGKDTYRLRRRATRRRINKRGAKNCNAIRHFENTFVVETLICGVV
Chain of UniProt Q9C099 (Q9C099 whole entry, looked up): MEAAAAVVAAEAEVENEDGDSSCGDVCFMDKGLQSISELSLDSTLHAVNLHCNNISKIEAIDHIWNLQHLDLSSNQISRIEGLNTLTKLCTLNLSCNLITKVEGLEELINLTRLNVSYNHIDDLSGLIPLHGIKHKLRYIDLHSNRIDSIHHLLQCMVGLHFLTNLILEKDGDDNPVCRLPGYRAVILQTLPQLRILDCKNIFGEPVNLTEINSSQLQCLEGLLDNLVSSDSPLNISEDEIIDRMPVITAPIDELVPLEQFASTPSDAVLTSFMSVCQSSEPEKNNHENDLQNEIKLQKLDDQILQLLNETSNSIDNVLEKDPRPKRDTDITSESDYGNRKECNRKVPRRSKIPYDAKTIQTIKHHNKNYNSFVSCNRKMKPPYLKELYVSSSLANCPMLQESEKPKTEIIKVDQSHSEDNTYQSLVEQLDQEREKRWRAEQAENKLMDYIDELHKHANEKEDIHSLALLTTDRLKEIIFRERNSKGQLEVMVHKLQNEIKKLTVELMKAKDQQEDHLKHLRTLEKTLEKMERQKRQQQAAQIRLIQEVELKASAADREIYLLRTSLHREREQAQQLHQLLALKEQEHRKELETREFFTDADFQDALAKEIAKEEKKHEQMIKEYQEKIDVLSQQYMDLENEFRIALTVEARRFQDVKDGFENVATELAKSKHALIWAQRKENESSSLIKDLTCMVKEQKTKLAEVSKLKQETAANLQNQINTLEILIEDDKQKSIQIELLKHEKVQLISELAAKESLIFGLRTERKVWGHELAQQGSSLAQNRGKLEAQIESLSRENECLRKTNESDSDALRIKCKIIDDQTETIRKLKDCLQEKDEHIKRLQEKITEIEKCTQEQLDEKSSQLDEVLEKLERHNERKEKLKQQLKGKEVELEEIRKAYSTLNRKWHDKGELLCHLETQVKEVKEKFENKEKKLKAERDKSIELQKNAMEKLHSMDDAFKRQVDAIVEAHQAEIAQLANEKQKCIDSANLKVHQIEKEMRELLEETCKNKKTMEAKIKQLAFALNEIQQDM
Chain of UniProt Q9NQR1 (Q9NQR1 whole entry, looked up): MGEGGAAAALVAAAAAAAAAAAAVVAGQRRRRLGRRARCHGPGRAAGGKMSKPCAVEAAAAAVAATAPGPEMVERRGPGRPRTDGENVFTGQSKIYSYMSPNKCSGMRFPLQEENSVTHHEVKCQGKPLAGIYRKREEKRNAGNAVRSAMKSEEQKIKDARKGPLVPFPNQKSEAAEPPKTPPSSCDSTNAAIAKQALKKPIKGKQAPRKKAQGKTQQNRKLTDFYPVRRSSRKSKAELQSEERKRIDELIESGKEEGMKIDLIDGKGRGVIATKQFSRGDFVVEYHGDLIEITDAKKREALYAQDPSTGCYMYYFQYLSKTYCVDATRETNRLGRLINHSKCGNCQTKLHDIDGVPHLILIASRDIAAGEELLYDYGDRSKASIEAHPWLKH
Chain of UniProt Q52LA3 (Q52LA3 whole entry, looked up): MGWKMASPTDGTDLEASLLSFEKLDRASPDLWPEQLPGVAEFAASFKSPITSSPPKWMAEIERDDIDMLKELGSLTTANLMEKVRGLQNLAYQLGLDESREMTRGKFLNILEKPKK
Chain of UniProt O15243 (O15243 whole entry, looked up): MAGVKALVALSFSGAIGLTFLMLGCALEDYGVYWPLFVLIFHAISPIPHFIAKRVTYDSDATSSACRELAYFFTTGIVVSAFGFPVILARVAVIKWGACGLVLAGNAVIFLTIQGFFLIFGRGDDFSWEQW
Chain of UniProt Q86UD3 (Q86UD3 whole entry, looked up): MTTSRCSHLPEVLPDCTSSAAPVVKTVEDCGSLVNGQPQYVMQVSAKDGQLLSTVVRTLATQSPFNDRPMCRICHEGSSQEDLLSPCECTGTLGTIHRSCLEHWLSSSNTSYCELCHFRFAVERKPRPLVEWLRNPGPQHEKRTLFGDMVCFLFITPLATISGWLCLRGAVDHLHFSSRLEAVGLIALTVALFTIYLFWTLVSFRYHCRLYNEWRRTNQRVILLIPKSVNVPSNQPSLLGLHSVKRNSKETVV
Chain of UniProt Q86X29 (Q86X29 whole entry, looked up): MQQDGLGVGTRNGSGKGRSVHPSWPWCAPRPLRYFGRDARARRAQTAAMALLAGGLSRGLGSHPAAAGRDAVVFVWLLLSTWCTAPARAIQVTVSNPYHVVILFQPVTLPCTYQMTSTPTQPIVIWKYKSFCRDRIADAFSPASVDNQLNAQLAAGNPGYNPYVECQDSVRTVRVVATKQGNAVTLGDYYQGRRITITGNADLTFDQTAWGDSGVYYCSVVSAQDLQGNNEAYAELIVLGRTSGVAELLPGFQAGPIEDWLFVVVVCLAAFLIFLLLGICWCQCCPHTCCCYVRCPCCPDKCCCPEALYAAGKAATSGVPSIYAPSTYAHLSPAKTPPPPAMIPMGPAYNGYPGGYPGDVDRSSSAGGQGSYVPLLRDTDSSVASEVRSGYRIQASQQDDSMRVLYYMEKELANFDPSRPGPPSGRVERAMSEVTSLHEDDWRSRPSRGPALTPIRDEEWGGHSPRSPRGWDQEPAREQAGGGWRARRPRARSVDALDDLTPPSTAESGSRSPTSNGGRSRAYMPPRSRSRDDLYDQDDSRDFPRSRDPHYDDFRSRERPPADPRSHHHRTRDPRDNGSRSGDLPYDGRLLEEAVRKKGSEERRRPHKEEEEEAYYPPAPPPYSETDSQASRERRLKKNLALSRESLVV
Chain of UniProt Q8TDD5 (Q8TDD5 whole entry, looked up): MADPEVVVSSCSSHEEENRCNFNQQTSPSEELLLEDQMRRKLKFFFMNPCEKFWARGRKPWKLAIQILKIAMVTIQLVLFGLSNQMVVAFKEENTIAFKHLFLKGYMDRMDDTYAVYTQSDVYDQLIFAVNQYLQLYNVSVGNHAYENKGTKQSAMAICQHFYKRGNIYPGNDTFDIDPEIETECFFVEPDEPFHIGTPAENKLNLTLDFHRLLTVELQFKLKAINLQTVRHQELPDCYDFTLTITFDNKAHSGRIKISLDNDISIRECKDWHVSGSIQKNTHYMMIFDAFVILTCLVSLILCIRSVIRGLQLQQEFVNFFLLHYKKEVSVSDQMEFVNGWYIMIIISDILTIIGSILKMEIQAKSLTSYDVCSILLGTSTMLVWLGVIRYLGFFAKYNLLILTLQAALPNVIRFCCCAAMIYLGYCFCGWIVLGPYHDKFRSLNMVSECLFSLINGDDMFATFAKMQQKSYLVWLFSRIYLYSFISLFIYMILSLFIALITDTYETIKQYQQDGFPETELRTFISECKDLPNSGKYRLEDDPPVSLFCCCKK
Chain of UniProt Q92585 (Q92585 whole entry, looked up): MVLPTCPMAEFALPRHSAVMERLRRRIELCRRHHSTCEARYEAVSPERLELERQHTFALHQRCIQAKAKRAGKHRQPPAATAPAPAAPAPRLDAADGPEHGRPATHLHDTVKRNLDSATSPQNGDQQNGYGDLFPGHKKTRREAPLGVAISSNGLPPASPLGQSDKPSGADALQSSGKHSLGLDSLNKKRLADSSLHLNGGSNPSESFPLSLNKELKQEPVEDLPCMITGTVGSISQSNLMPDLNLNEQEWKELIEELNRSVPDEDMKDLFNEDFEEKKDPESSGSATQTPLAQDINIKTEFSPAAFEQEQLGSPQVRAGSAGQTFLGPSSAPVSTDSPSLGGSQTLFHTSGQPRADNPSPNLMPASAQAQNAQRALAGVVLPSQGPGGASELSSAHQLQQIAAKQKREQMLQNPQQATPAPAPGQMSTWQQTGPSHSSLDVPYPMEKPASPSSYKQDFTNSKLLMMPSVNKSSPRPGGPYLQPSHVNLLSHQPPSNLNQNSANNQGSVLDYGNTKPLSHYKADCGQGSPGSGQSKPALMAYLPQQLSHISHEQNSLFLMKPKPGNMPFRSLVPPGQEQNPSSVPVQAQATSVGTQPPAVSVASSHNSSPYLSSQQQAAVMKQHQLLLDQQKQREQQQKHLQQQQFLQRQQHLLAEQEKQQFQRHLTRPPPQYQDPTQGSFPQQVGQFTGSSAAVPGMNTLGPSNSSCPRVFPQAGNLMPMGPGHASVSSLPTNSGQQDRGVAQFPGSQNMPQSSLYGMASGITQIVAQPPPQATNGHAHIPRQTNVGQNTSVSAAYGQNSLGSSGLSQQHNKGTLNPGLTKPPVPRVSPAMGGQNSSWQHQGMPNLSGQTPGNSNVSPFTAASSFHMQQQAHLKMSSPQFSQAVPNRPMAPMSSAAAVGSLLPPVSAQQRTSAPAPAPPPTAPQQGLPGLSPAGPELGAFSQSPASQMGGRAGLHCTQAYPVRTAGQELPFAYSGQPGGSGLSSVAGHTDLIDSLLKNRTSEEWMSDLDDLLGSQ

Target	log2 fold change [1]	log2 fold change [2]	log2 fold change [3]	log2 fold change [4]	log2 fold change [5]	log2 fold change [6]	log2 fold change [7]	log2 fold change [8]	log2 fold change [9]	log2 fold change [10]	log2 fold change [11]	log2 fold change [12]	log2 fold change [13]	log2 fold change [14]	log2 fold change [15]	log2 fold change [16]	log2 fold change [17]	log2 fold change [18]	log2 fold change [19]	log2 fold change [20]
MCOLN3 (UniProt Q8TDD5)	0.094	-0.136	-0.071	-0.132	0.027	0.128	-0.084	-0.001	-0.141	-0.275	-0.026									
MARCHF3 (UniProt Q86UD3)	0.116	0.011	0.018			0.093				0	0.097	0.036	-0.055							
MFSD8 (UniProt Q8NHS3)	-0.016	0.032		0.001	-0.012	-0.139	0.127	0.023	-0.003	0.039	0.012	-0.021		-0.061	0.046	0.078	-0.044	-0.008	-0.053	0.003
MED12 isoform 2 (UniProt Q93074)	-0.055	-0.211	0.091	0.083	0.086	0.074	-0.071	0.32	0.303	0.137	0.145	-0.17	-0.09		0.154	0.072			0.102	
ITM2C (UniProt Q9NQX7)		-0.312	0.049	-0.096	-0.104	0.069	0.218		0			-0.149	-0.072	-0.046	0.125	-0.007	0.034	0.039	-0.003	-0.045
LSR isoform 3 (UniProt Q86X29)		-0.096						0.084					0.176		0.047	-0.207	0.088		0.114	
MAPK7 (UniProt Q13164)					-0.049		-0.125					0.093								
JAK3 (UniProt P52333)		-0.075	0.09	0.081	0.128	0.011	0.012	-0.016	0.116			-0.033	-0.042	-0.042	-0.01	-0.03	0.004	0.003	-0.158	-0.056
LYN isoform 2 (UniProt P07948)		-0.003	0.036	0.076					0.043			0.246	0.034	0.007			0.015	-0.035		-0.004
LRRCC1 (UniProt Q9C099)								0.292							0.281	0			0.06	
MAML1 (UniProt Q92585)				-0.092					0.644 (active)			0.059	-0.051	-0.055			0.062	-0.179		-0.327
KMT5A (UniProt Q9NQR1)					0.091		-0.2						-0.18							
MED7 (UniProt O43513)		0.139	-0.287	0.015		-0.059		-0.145	-0.056			0.127	0.151	0.021	-0.172	-0.026	-0.072	-0.015	-0.006	0.012
LIN52 (UniProt Q52LA3)															0.003	0.038			-0.059	
LUZP1 (UniProt Q86V48)		-0.021	-0.026	0.09	0.026	0.026	-0.039	0.13	-0.022			-0.22	-0.088	0.035	0.026	0.075	0.229	-0.498	0.002	-0.209
INTS5 (UniProt Q6P9B9)		-0.152	0.049	-0.046		0.212		-0.133	-0.086			0.052	-0.06	-0.003	-0.133	-0.051		-0.058	0.044	0
MGRN1 isoform 2 (UniProt O60291)		-0.115		0.071	-0.072	0.014	-0.07	0.197	-0.054								0.036			
LEPROT (UniProt O15243)	-0.052			-0.11	0.075		-0.03	-0.133	0.087	0.028	-0.077	0.129			0.117	-0.261	0.071		-0.25	
IKZF1 (UniProt R9R4D9)		0.085			-0.247		0.05	-0.158							0.229	0.019	0.155		-0.038	
